Records with an inconclusive call do not appear. Calls of active or inactive are those of the source. The call rests on the fitted dose curve; in most records, active means well fitted curve in the direction sought with a large enough effect; inconclusive means small, poorly fitted or top-dose-only effect, or another doubt; inactive means no such curve, though single readings can be large; an effect the other way counts as inactive or inconclusive.
Key:
[1] = target: Calcium and integrin-binding protein 1 (Homo sapiens) (UniProt Q99828); assay: Primary qHTS for Identification of Calcium Integrin Binding Protein 1 (CIB1) Competitor (AID 1508620);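 further: GST tagged CIB1 binding a fluorescein labelled alphaIIb integrin peptide tracer; top concentration of the series differs between compounds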
How it was run: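 CIB1-GST (1 uM final) and compound incubated 15 min at room temperature before adding FITC-alphaIIb peptide tracer (100 nM final). Competition for binding read by fluorescence polarization (ex 480, em 540) after another 15 min at room temperature.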

[2] = Primary qHTS for inhibitors of nuclear receptor binding SET domain protein 2 (NSD2) in an isogenic RCH-ACV NSD2 p.E1099K mutant (9B) (AID 1645876); further: nearly all actives have a fitted effect of over 70% in size
[3] = Primary qHTS for inhibitors of nuclear receptor binding SET domain protein 2 (NSD2) in an RCH-ACV wild type WT cells (2C) (AID 1645877); further: nearly all actives have a fitted effect of over 70% in size

Measured: Potency

Calcium and integrin-binding protein 1 (Homo sapiens), sequence (Q99828 whole entry, looked up): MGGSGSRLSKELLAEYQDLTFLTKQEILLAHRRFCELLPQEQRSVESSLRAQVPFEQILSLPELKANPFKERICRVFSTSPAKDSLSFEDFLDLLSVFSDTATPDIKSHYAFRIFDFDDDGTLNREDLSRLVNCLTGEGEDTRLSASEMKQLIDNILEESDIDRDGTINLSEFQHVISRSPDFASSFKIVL

COC(=O)C1=CO[C@@H](O[C@@H]2O[C@H](CO)[C@@H](O)[C@H](O)[C@H]2O)[C@@H]2[C@@H](CO)[C@@H](O)C(O)[C@H]12 (some centres undefined)
inactive: all assays above

COC(=O)[C@]1(Cc2ccc(O)c(CC=C(C)C)c2)OC(=O)C(O)=C1c1ccc(O)cc1
inactive: all assays above

CC(=O)O[C@H]1C[C@@H](O)C(C)(C)C2C[C@@H](OC(C)=O)[C@@]3(C)C4=CCC(C(CO)CC(O)C5OC5(C)C)[C@]4(C)CCC3[C@]21C (some centres undefined)
inactive: all assays above

CSCC1OC(n2cnc3c(N)ncnc32)C(O)C1O (centres undefined)
inactive: all assays above

COc1cc2c(cc1O)CC(O)(CO)C(CO)C2c1ccc(OC2OC(CO)C(O)C(O)C2O)c(OC)c1 (centres undefined)
inactive: all assays above

CC1=CC23[C@H](C=C(C(=O)O)[C@@H]2COC(=O)[C@]3(O)CO)[C@@H]1C (some centres undefined)
inactive: all assays above

CCN=C1N[C@@H]2[C@@H](O)[C@H](O)[C@@H](CO)O[C@@H]2S1
inactive: all assays above

C=C1[C@H](OC(C)=O)[C@H]2[C@@H](OC(C)=O)C(C)C[C@]2(OC(C)=O)C(=O)[C@H](C)/C=C/C(C)(C)C(=O)[C@H](OC(=O)C(C)C)[C@H]1OC(C)=O (some centres undefined)
inactive: all assays above

Source: PubChem BioAssay (NCATS)
